The results in this text go back to PubChem BioAssay (Tox21).

The structures appear in SMILES notation. A number with no mark means an inactive call. Active and inactive are the calls of the source. Unless noted, calls follow the shape of the full dose curve.

The target in test [1] is Estrogen receptor (Homo sapiens) (UniProt P03372). Description: qHTS assay to identify small molecule antagonists of the estrogen receptor alpha (ER-alpha) signaling pathway (AID 743069; active = well fitted curve in the direction sought with a large enough effect in the signal ratio in the repeat runs, not every such curve was filed as active; inconclusive = weak or mixed curves, or effect the other way; inactive = no such curve, though single readings can be large or run the other way; the % refers to the signal ratio; also: potency is read from the fitted curve at half-maximal effect). In short, it runs like this:
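Antagonist mode: compounds in DMSO were co-added with 17beta-estradiol to ER-alpha-bla HEK293 cells (2% charcoal-stripped serum) and left 18 h at 37C. Reporter inhibition was measured as FRET fluorescence after 2 h LiveBLAzer substrate at room temperature.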
A general note: In qHTS, concentration-response curves come from the screen itself.

Test [2] is described as follows: qHTS assay to identify small molecule antagonists of the estrogen receptor alpha (ER-alpha) signaling pathway - cell viability counter screen (AID 743074).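 Also: HEK293 cells carrying ER-alpha-UAS-bla reporter stimulated with 17beta-estradiol; nearly all actives have a fitted effect of over 45% in size.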
The target of test [3] is Estrogen receptor (Homo sapiens) (UniProt P03372). Description: qHTS assay to identify small molecule agonists of the estrogen receptor alpha (ER-alpha) signaling pathway (AID 743075).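 Also: HEK293 GripTite cells with ER-alpha and UAS-driven beta-lactamase reporter.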 Also: potency is read from the fitted curve at half-maximal effect.
Estrogen receptor (Homo sapiens), sequence (P03372 whole entry, looked up): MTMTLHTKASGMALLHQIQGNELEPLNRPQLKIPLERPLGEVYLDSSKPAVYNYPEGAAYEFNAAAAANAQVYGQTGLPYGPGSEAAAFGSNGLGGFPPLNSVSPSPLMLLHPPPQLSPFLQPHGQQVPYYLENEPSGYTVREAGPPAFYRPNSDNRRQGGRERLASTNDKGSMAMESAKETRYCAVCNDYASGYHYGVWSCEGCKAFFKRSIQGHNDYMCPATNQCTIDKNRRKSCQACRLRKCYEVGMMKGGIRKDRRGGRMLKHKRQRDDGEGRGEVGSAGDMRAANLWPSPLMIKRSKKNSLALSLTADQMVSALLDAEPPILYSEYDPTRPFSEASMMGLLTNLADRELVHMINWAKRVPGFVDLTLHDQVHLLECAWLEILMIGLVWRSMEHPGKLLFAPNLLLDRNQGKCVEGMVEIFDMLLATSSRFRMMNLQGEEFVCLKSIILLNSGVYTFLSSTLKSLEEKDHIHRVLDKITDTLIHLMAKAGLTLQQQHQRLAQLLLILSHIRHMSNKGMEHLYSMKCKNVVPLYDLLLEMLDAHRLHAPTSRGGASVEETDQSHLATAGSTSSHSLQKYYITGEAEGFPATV
The nature of test [4]: qHTS assay to identify small molecule antagonists of the estrogen receptor alpha (ER-alpha) signaling pathway using the BG1 cell line - cell viability counter screen (AID 743081; active = well fitted curve in the direction sought with a large enough effect in the repeat runs; inconclusive = weak or mixed curves; inactive = no such curve, though single readings can be large; an effect the other way counts as inactive or inconclusive;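 also: compound given together with 17beta-estradiol as the ER stimulus; nearly all actives have a fitted effect of over 45% in size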; also: potency is read from the fitted curve at half-maximal effect).
In another test the target is Aromatase (Homo sapiens) (UniProt P11511). Description: qHTS assay to identify aromatase inhibitors (AID 743083; active = well fitted curve in the direction sought with a large enough effect in the repeat runs; inconclusive = weak or mixed curves; inactive = no such curve, though single readings can be large; an effect the other way counts as inactive or inconclusive; also: nearly all actives have a fitted effect of over 55% in size; also: potency is read from the fitted curve at half-maximal effect).
Aromatase (Homo sapiens), sequence (P11511 whole entry, looked up): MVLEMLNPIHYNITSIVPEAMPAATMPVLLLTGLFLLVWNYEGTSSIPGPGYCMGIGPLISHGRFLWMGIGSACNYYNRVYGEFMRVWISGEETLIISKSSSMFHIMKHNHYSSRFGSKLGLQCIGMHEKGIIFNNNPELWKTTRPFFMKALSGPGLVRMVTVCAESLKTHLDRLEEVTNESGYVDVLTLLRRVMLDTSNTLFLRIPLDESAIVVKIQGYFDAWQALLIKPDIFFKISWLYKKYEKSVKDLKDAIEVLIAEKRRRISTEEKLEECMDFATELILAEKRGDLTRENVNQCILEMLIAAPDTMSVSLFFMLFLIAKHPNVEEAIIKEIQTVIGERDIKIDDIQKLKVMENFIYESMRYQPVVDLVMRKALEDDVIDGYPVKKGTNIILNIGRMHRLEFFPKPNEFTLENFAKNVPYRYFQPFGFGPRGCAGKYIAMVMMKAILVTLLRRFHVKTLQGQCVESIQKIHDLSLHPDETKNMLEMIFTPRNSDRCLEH
For test [5], the target named is Estrogen receptor (Homo sapiens) (UniProt P03372). In words: qHTS assay to identify small molecule agonists of the estrogen receptor alpha (ER-alpha) signaling pathway using the BG1 cell line (AID 743079; active = well fitted curve in the direction sought with a large enough effect in the repeat runs; inconclusive = weak or mixed curves; inactive = no such curve, though single readings can be large; an effect the other way counts as inactive or inconclusive; also: nearly all actives have a fitted effect of over 20% in size; also: potency is read from the fitted curve at half-maximal effect).
Test [6] in a line: qHTS assay to identify small molecule antagonists of the estrogen receptor alpha (ER-alpha) signaling pathway using the BG1 cell line (AID 743080).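 Also: BG1 cells stimulated with 17beta-estradiol alongside compound; nearly all actives have a fitted effect of over 25% in size.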 Also: potency is read from the fitted curve at half-maximal effect. In short, it runs like this: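 BG1Luc4E2, endogenous ER-alpha, 4xERE-luc; 5 d charcoal-stripped FBS, phenol red free; 24 h plating; cpd + 17beta-estradiol 21.5 h, 37 C/5% CO2; CellTiter-Fluor viability 30 min, then ONE-Glo luciferase 30 min RT.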

For test [7], the system named is thyroid hormone receptor (rat, GH3 cells). In words: qHTS assay to identify small molecule agonists of the thyroid receptor (TR) signaling pathway (AID 743066).
A short description of test [8]: qHTS assay to identify small molecule antagonists of the thyroid receptor (TR) signaling pathway (AID 743065; active = well fitted curve in the direction sought with a large enough effect in the repeat runs; inconclusive = weak or mixed curves; inactive = no such curve, though single readings can be large; an effect the other way counts as inactive or inconclusive; also: nearly all actives have a fitted effect of over 55% in size; also: potency is read from the fitted curve at half-maximal effect). Put shortly: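 Antagonism measured as loss of luciferase signal in GH3 cells stably carrying a TRE-luciferase reporter, co-treated with compound and T3 (1 nM final) for 23.5 h at 37 C. Viability was read in the same well by CellTiter-Fluor.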

For the molecule `CCCCCCCCCCCSCC(=O)O`, the Potency in [1] was 54.9 µM [inconclusive] (active). Further, the Potency entry (in test [2]; in [3]; in test [4]; in the test with Aromatase (Homo sapiens)) was “inactive” each time.

For the molecule `O=C1[C@@H]2[C@H]3CC[C@H](C3)[C@@H]2C(=O)N1CCCCN1CCN(c2ncccn2)CC1`, the Potency result in test [1], in test [2], in [3], in test [5], in test [6] and in test [4] was “inactive” throughout. The Potency result with Aromatase (Homo sapiens) is “inactive”.

Take `Nc1ccn([C@H]2CS[C@@H](CO)O2)c(=O)n1`: the Potency entry (in test [2]; in test [4]; with Aromatase (Homo sapiens)) was “inactive” throughout.

Consider `CCN(CC)CCOC(=O)C(c1ccccc1)c1ccccc1`, for which the Potency result (in [7]; in [4]; in the test with Aromatase (Homo sapiens)) was “inactive” each time.

As to `CCCCCc1ccco1`, the Potency entry (in test [7]; in test [2]; in [4]; with Aromatase (Homo sapiens)) was “inactive” in each case.

For `SCCc1cnccn1`, the Potency result (in test [8]; in test [7]; in test [6]; in test [4]; with Aromatase (Homo sapiens)) was “inactive” each time.

For the molecule `Cc1ccc2c(c1[N+](=O)[O-])C(=O)c1ccccc1C2=O`, the Potency result (in [7]; in test [2]; in [3]; in test [4]; with Aromatase (Homo sapiens)) was “inactive” throughout. Further, in [5], the Potency was 3.78 µM (active).

For `O=C1c2ccccc2C(=O)c2c(O)ccc(O)c21`, the Potency result in test [7] and in test [2] was “inactive” each time.

Turning to `CCCCC[C@H](O)/C=C/[C@H]1[C@H](O)CC(=O)[C@@H]1C/C=C\CCCC(=O)O`, the Potency entry (in test [7]; in [2]; in the test with Aromatase (Homo sapiens)) was “inactive” in each case.

As for `CN1CCCN(C(c2ccccc2)c2ccc(Cl)cc2)CC1` (centres undefined), in test [8], the Potency was 10.6 µM (active). Besides, the Potency entry (in test [7]; in test [3]; in test [5]; in [6]; with Aromatase (Homo sapiens)) was “inactive” each time.

For the molecule `CCCCCCCC(=O)Oc1c(Br)cc(C#N)cc1Br`, the Potency result in test [7], in [3] and in test [4] was “inactive” each time. The Potency (in test [6]; in the test with Aromatase (Homo sapiens)) was 60.9 µM (active) in each case.

In the case of `CSCC[C@H](NC(=O)[C@H](Cc1c[nH]c2ccccc12)NC(=O)CCNC(=O)OC(C)(C)C)C(=O)N[C@@H](CC(=O)O)C(=O)N[C@@H](Cc1ccccc1)C(N)=O`, the Potency result (in [2]; in test [3]; in test [5]; in test [6]; with Aromatase (Homo sapiens)) was “inactive” each time.

As for `CC(=O)OCC(C)C`, the Potency result (in test [3]; in test [4]; with Aromatase (Homo sapiens)) was “inactive” in each case.

On to `C[C@@H]1[C@H](O)[C@@H](C)/C=C/C=C\C=C\C=C\C=C\C=C\C=C\[C@H](O[C@@H]2O[C@H](C)[C@@H](O)[C@H](N)[C@@H]2O)C[C@@H]2O[C@](O)(C[C@@H](O)C[C@@H](O)[C@H](O)CC[C@@H](O)C[C@@H](O)CC(=O)O[C@H]1C)C[C@H](O)[C@H]2C(=O)O` (stereo in doubt), for which the Potency entry in test [1], in test [2], in test [3], in [5], in [6] and in test [4] was “inactive” each time. Moreover, in the test with Aromatase (Homo sapiens), the Potency entry is “inactive”.

Take `NC(=O)CCCCC(N)=O`: the Potency result in test [7], in test [1], in test [2], in [3], in test [5] and in [6] was “inactive” throughout. Moreover, the Potency result (in test [4]; with Aromatase (Homo sapiens)) was “inactive” throughout.

Consider `CCCCCCOC(=O)CCCCC`, for which the Potency entry (in test [7]; in test [2]; in test [4]; in the test with Aromatase (Homo sapiens)) was “inactive” in each case.

Consider `Cc1c(C2(c3cc(Br)c(O)c(Br)c3C)OS(=O)(=O)c3ccccc32)cc(Br)c(O)c1Br`, for which the Potency result in test [7] is “inactive”. Besides, the Potency in [4] was 11.8 µM (active); in the test with Aromatase (Homo sapiens), 16.7 µM (active).

`CN=C(N)NC(=O)Nc1c(C)cccc1C`: the Potency result (in [1]; in [2]; in [3]; in test [5]; in test [6]; in the test with Aromatase (Homo sapiens)) was “inactive” throughout.

As to `O=C(O)CCC(=O)c1ccc(-c2ccccc2)cc1`, the Potency entry (in test [2]; in test [4]; in the test with Aromatase (Homo sapiens)) was “inactive” each time.

`CCCCCCCC/C=C\CCCCCCCC(=O)OCCO`: the Potency entry in test [7], in [1], in [2], in test [3], in test [5] and in test [6] was “inactive” throughout. Also, the Potency entry (in test [4]; with Aromatase (Homo sapiens)) was “inactive” throughout.

Turning to `Cc1cccc2sc(N)nc12`, the Potency entry (in test [7]; in test [2]; in test [3]; in test [5]; in test [4]; in the test with Aromatase (Homo sapiens)) was “inactive” each time.

`CCN(Cc1cccc(S(=O)(=O)O)c1)c1ccc(C(=C2C=CC(=[N+](CC)Cc3cccc(S(=O)(=O)O)c3)C=C2)c2ccc(O)cc2S(=O)(=O)[O-])cc1`: the Potency result in test [3] was “inactive”. Also, the Potency in test [4] is 33.1 µM (active); with Aromatase (Homo sapiens), 18.6 µM (active).

Turning to `Oc1ccc2c(c1)Cc1ccccc1-2`, the Potency result (in test [7]; in test [2]; in test [4]; with Aromatase (Homo sapiens)) was “inactive” throughout. For the same molecule, the Potency in test [3] was 24.5 µM [activator] (active); in test [5] it was 13.7 µM (active).

In the case of `CC(C)(C)CCCCCCOC(=O)c1ccccc1C(=O)OCCCCCCC(C)(C)C`, the Potency result (in test [8]; in test [3]; in [5]; in [6]; in test [4]; with Aromatase (Homo sapiens)) was “inactive” throughout.

For the molecule `Cc1ccc(N(CC2=NCCN2)c2cccc(O)c2)cc1`, the Potency entry (in test [7]; in test [1]; in test [2]; in [3]; in test [4]; in the test with Aromatase (Homo sapiens)) was “inactive” throughout.

As to `O[C@@H](CNC[C@H](O)[C@H]1CCc2cc(F)ccc2O1)[C@@H]1CCc2cc(F)ccc2O1`, the Potency in test [8] was 9.44 µM (active); in [1] it was 26.8 µM [inconclusive] (active); with Aromatase (Homo sapiens), 33.5 µM (active). Also, the Potency result in test [2], in test [3], in test [5] and in [6] was “inactive” in each case.

With `CCCc1nc2c(C)cc(-c3nc4ccccc4n3C)cc2n1Cc1ccc(-c2ccccc2C(=O)O)cc1`, the Potency entry in test [7], in [2], in test [3], in [5], in [6] and in test [4] was “inactive” throughout. The Potency result with Aromatase (Homo sapiens) was “inactive”.

Consider `CCO[Si](C)(CCCOCC1CO1)OCC` (centres undefined), for which the Potency entry in test [7], in [2], in [3], in [5], in test [6] and in [4] was “inactive” throughout. The Potency entry with Aromatase (Homo sapiens) is “inactive”.

As to `Nc1ccc(F)cc1`, the Potency entry (in test [7]; in [3]; in [5]; in [4]; with Aromatase (Homo sapiens)) was “inactive” each time.
